Bioassay records deposited in PubChem BioAssay by NMMLSC.
Hits are enriched below; roughly 3.5% of the tested compounds scored in any of these assays.
BoNT A protease = BoNT A light chain protease inhibition. multiplex microsphere protease substrate cleavage, flow cytometry. inhibition, % at 10 µM. hit rate 0.17% among 360,000. AID 588499
Bead autofluor = flagged as autofluorescent in microsphere protease counterscreen; compound autofluorescence counterscreen, microsphere flow cytometry; stronger effect = higher value; fluorescence intensity (concentration not given with the values); hit rate 3.1% among 360,000; AID 624483; in the data active = fluorescence intensity above about 16000; inconclusive = no clear call, values can overlap the other calls
BoNT F protease = blocks Botulinum neurotoxin F light chain protease; inhibition, % at 10 µM; hit rate 0.22% among 360,000; Multiplex microsphere protease cleavage assay, flow cytometry; in the data active = inhibition above about 35%, passing the limit was not always enough; inconclusive = no clear call, values can overlap the other calls
Anthrax LF prot = blocks Bacillus anthracis lethal factor protease. inhibition, % at 10 µM. AID 588501. multiplex microsphere protease cleavage assay, LF. hit rate 0.12% among 360,000
Hits are given with their value. Cut-off read from the data, not from the text of the source, unless noted: active = inhibition above about 30%; inconclusive = no clear call, values can overlap the other calls; inactive = below that.

O=C1CC(=O)C(n2cncn2)C(c2c(F)cccc2Cl)C1 (stereo not drawn) was read as BoNT A protease inactive, Bead autofluor 22544, BoNT F protease inactive and Anthrax LF prot inactive.
`CCNC(=O)C1(C)CCCN(C(=O)Cc2ccc(OC)c(OC)c2)C1` (stereo not drawn) gave BoNT A protease inactive, Bead autofluor inactive, BoNT F protease inactive and Anthrax LF prot inactive.
`Cn1nc(C(=O)NC2CCCCC2)c2ccccc2c1=O` gave BoNT A protease inconclusive, Bead autofluor 21828, BoNT F protease inactive and Anthrax LF prot inactive.
`Brc1cc(Br)c2nc(-c3ccc(N4CCOCC4)cc3)ccc2c1` gave BoNT A protease inconclusive, Bead autofluor 19443, BoNT F protease inactive and Anthrax LF prot inactive.
For COC(=O)c1c(-c2ccccc2)csc1N the results were BoNT A protease inactive, Bead autofluor inconclusive, BoNT F protease inactive and Anthrax LF prot inactive.
Screening CN(Cc1ccccc1)C(=O)C1CCN(S(=O)(=O)c2cccc3nsnc23)CC1 returned BoNT A protease inactive, Bead autofluor inactive, BoNT F protease inactive and Anthrax LF prot inactive.
Screening CCn1c(SCC(=O)N2CCCCC2)nnc1-c1ccc(S(=O)(=O)N2CCN(C)CC2)cc1 returned BoNT A protease inactive, Bead autofluor 16315, BoNT F protease inactive and Anthrax LF prot inactive.
For COc1ccc(C(=O)Nc2ccccc2C(=O)NC(C(=O)NCc2ccco2)C(C)C)cc1 (stereo not drawn) the results were BoNT A protease inactive, Bead autofluor inactive, BoNT F protease inactive and Anthrax LF prot inactive.
Screening O=C(c1cccn2c(=O)c3ccc(Cl)cc3nc12)N1CCC2(CC1)OCCO2 returned BoNT A protease inactive, Bead autofluor inactive, BoNT F protease inactive and Anthrax LF prot inactive.
c1cncc(-c2nnc3sc(-c4ccco4)nn23)c1 was read as BoNT A protease inactive, Bead autofluor inactive, BoNT F protease inactive and Anthrax LF prot inactive.
COc1ccc(CC(=O)NC2CCN(CC(=O)Nc3ccc4c(c3)OCCO4)CC2)cc1OC was read as BoNT A protease inactive, Bead autofluor 23401, BoNT F protease inactive and Anthrax LF prot inactive.
CCN1C(=O)N[C@@H](c2cccs2)C(C(C)=O)=C1C was read as BoNT A protease inactive, Bead autofluor inactive, BoNT F protease inactive and Anthrax LF prot inactive.
`Cc1nc(=O)c(-c2ccccc2)c(C)n1-c1ccc(C(=O)O)cc1` gave BoNT A protease inactive, Bead autofluor 22979, BoNT F protease inactive and Anthrax LF prot inactive.
CC1(C(=O)NS(=O)(=O)c2ccccc2Cl)CCN1C(=O)C1CCCCC1 (stereo not drawn) was read as BoNT A protease inactive, Bead autofluor inactive, BoNT F protease inactive and Anthrax LF prot inactive.
`COc1ccccc1-c1nnc(SCc2nc3ccccc3[nH]2)n1C` gave BoNT A protease inactive, Bead autofluor inactive, BoNT F protease inactive and Anthrax LF prot inactive.
COc1ccc(-c2cc3nc(C)c(CCC(=O)NCc4ccco4)c(C)n3n2)c(OC)c1 was read as BoNT A protease inactive, Bead autofluor 20470, BoNT F protease inactive and Anthrax LF prot inactive.
`Cc1cc(C)c(NC2=NS(=O)(=O)c3ccccc32)c(C)c1` gave BoNT A protease inconclusive, Bead autofluor 22474, BoNT F protease inactive and Anthrax LF prot inactive.
C/C(=N/NC(=O)CNc1ccc(C)cc1)c1ccc(Br)s1 was read as BoNT A protease inactive, Bead autofluor 19958, BoNT F protease inactive and Anthrax LF prot inactive.
For O=C(OCc1ccccc1F)c1ccc2c(c1)-c1ccccc1C2=O the results were BoNT A protease inactive, Bead autofluor 19102, BoNT F protease inactive and Anthrax LF prot inactive.
For CC1(C)OC(=O)N(CCc2ccccc2)C1(C)O (stereo not drawn) the results were BoNT A protease inactive, Bead autofluor 25029, BoNT F protease inactive and Anthrax LF prot inactive.
For CC(C)(C)c1ccc(OCc2ccc(C(=O)NCc3cccnc3)o2)cc1 the results were BoNT A protease inactive, Bead autofluor inactive, BoNT F protease inactive and Anthrax LF prot inactive.
For CCOC(=O)c1sc(N(Cc2ccccc2)C(=O)CSc2nnc(C3CC3)n2N)nc1C the results were BoNT A protease inactive, Bead autofluor inactive, BoNT F protease inactive and Anthrax LF prot inactive.
For F[B-](F)(F)c1cncc2ccccc12 the results were BoNT A protease inactive, Bead autofluor inactive, BoNT F protease inactive and Anthrax LF prot inactive.
Screening COc1ccc(C2C(C(=O)Nc3cccnc3)=C(C)Nc3nc(-c4cccs4)nn32)cc1OC (stereo not drawn) returned BoNT A protease inactive, Bead autofluor inactive, BoNT F protease inactive and Anthrax LF prot inactive.
COc1cccc(OC)c1-c1nn2c(-c3ccccc3Cl)nnc2s1 was read as BoNT A protease inactive, Bead autofluor 21844, BoNT F protease inactive and Anthrax LF prot inactive.
Screening Cc1ccc(C)c(C(=O)COC(=O)CNS(=O)(=O)c2ccccc2)c1 returned BoNT A protease inactive, Bead autofluor inactive, BoNT F protease inactive and Anthrax LF prot inactive.
Screening CC1(C)CC(=O)C2=C(C1)N(Cc1ccccc1)C(=O)C2(O)C(F)(F)F (stereo not drawn) returned BoNT A protease inactive, Bead autofluor inactive, BoNT F protease inactive and Anthrax LF prot inactive.
`N/C(CN1CCCC1=O)=N\O` gave BoNT A protease inactive, Bead autofluor 24371, BoNT F protease inactive and Anthrax LF prot inactive.
O=C(c1ccc(Cn2c(=S)[nH]c3ccc(Br)cc3c2=O)cc1)N1CCN(C2CCCCC2)CC1 was read as BoNT A protease inactive, Bead autofluor inactive, BoNT F protease inactive and Anthrax LF prot inactive.
Screening COc1ccc(C(=O)Nn2c(SCC(=O)NC3CCCC3)nc3ccccc3c2=O)cc1 returned BoNT A protease inactive, Bead autofluor 21985, BoNT F protease inactive and Anthrax LF prot inactive.
`O=C(c1cccs1)N1CCN(S(=O)(=O)c2ccccc2)CC1` gave BoNT A protease inactive, Bead autofluor 16321, BoNT F protease inactive and Anthrax LF prot inactive.
Screening Cc1cccc(OC(C)C(=O)Nc2ccccc2C(=O)N2CCCCC2)c1 (stereo not drawn) returned BoNT A protease inactive, Bead autofluor inconclusive, BoNT F protease inactive and Anthrax LF prot inactive.
For COc1ccccc1CCNC(=O)CSc1nnc2ccc(-c3ccncc3)nn12 the results were BoNT A protease inactive, Bead autofluor inactive, BoNT F protease inactive and Anthrax LF prot inactive.
Screening O=C(N/C(=C/c1ccc(Cl)cc1)C(=O)N1CCOCC1)c1ccccc1 returned BoNT A protease inactive, Bead autofluor inactive, BoNT F protease inactive and Anthrax LF prot inactive.
Cc1c([N+](=O)[O-])cc(C(=O)Oc2ccc(Br)cc2C(=S)N2CCCCC2)cc1[N+](=O)[O-] was read as BoNT A protease inconclusive, Bead autofluor 22033, BoNT F protease inactive and Anthrax LF prot inactive.
For CC(=O)Nc1ccc(NC(=O)CSc2nccn2Cc2ccccc2)cc1 the results were BoNT A protease inactive, Bead autofluor 20023, BoNT F protease inactive and Anthrax LF prot inactive.
For Cn1cnnc1SCC(=O)Nc1ccccc1 the results were BoNT A protease inactive, Bead autofluor inactive, BoNT F protease inactive and Anthrax LF prot inactive.
`O=C(CCc1nnc(-c2ccc3c(c2)OCO3)o1)NC(c1cccnc1)C(F)(F)F` (stereo not drawn) gave BoNT A protease inactive, Bead autofluor inactive, BoNT F protease inactive and Anthrax LF prot inactive.
For CCCCN1C(=O)/C(=C2/Sc3ccc(OC)cc3N2CC)SC1=S the results were BoNT A protease inactive, Bead autofluor inactive, BoNT F protease inconclusive and Anthrax LF prot inactive.
